This passage reports outcome results from PubChem BioAssay AID623865 (Southern Research Specialized Biocontainment Screening …, 2012).

Each structure is given as a SMILES string. Active and inactive are the calls of the source. How the calls were made is not given here.

This experiment can be described thus: West Nile virus CPE inhibitors, flavivirus guanylyltransferase probe project, cell-based, secondary screen (AID 623865). Particulars: West Nile virus CPE inhibition assay; series mostly up to 50 µM.
Consider `O=[N+]([O-])c1cccc(S(=O)(=O)Nc2cc(Sc3nc4ccccc4s3)c(O)c3ccccc23)c1`, for which the call was inactive.

For `O=[N+]([O-])c1cccc(S(=O)(=O)Nc2cc(SCc3ccccc3)c(O)c3ccccc23)c1`, the compound was classed as inactive.

In the case of `O=C(O)CSc1cc(NS(=O)(=O)c2ccc(Cl)cc2)c2ccccc2c1O`, the result was inactive.

For the compound `O=S(=O)(Nc1cc(Cl)c(O)c2ccccc12)c1ccc(F)cc1`, the compound was called inactive.

Regarding `COc1ccc(OC)c(S(=O)(=O)Nc2cc(SCC(=O)O)c(O)c3ccccc23)c1`, the call was inactive.

For `O=S(=O)(Nc1cc(SCc2ccccc2)c(O)c2ccccc12)c1ccc(Cl)cc1`, the call was inactive.

Regarding `O=C(O)CSc1cc(NS(=O)(=O)c2ccc(F)cc2)c2ccccc2c1O`, the compound was classed as inactive.

For the compound `O=C(O)CSc1cc(NS(=O)(=O)c2cccc3cccnc23)c2ccccc2c1O`, the call was inactive.

As to `O=S(=O)(Nc1cc(Sc2ncn[nH]2)c(O)c2ccccc12)c1ccc(F)cc1`, the compound was classed as inactive.

As to `O=C(O)CSc1cc(NS(=O)(=O)c2cccc([N+](=O)[O-])c2)c2ccccc2c1O`, the compound was called inactive.

With `Cc1ccc(S(=O)(=O)Nc2cc(SCC(=O)O)c(O)c3ccccc23)cc1`, the call was inactive.

With `Cc1ccc(S(=O)(=O)Nc2cc(Sc3nc(C)cc(C)n3)c(O)c3ccccc23)cc1`, the compound was called inactive.

With `Cn1c(=O)c2[nH]c(-c3ccc(Cl)cc3)c(O)c2n(C)c1=O`, the outcome was inactive.

Take `Cn1c(=O)c2[nH]c(-c3ccccc3)c(O)c2n(C)c1=O`: the call was inactive.

As for `O=S(=O)(Nc1cc(Sc2ccccc2)c(O)c2ccccc12)c1ccc(F)cc1`, the result was inactive.

As for `Cc1cc(F)ccc1S(=O)(=O)Nc1cc(SCC(=O)O)c(O)c2ccccc12`, the compound was classed as inactive.

Take `O=C(O)CSc1cc(NS(=O)(=O)c2ccc(Br)cc2)c2ccccc2c1O`: the compound was called inactive.

On to `Cc1cc(C)c(S(=O)(=O)Nc2cc(SCC(=O)O)c(O)c3ccccc23)c(C)c1`, for which the result was inactive.
